Experimental data taken from the supplement of paper PMC10981050.
Where “and” joins values, the source holds several entries; their conditions need not be identical. Identical values can stand only once.

Tests used:
Assay in all cases: cell viability relative to vehicle control; higher = less cytotoxic
Conditions in all cases: 10 µM
K562 = system: K562
Summary of the method: (§1)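 Each screen used CRISPR-edited mutant and wild-type clones from four leukaemia lines. Compounds were acoustically dispensed at a single 10 µM dose, and CellTiter-Glo luminescence was read after 48 h with the supernatant first removed. Viability was analysed in Genedata Screener and given as percent of the on-plate vehicle control.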

MARIMO = system: MARIMO
Summary of the method: as §1

MOLM14 = system: MOLM14
Summary of the method: as §1

OCI-AML2 = system: OCI-AML2
Summary of the method: as §1

SMILES	cell viability (K562; SRSF2 genotype: SRSF2 P95H/wt)	cell viability (K562; SRSF2 genotype: SRSF2 wt/wt)	cell viability (MARIMO; SRSF2 genotype: SRSF2 P95H/wt)	cell viability (MARIMO; SRSF2 genotype: SRSF2 wt/wt)	cell viability (MOLM14; SRSF2 genotype: SRSF2 P95H/wt)	cell viability (MOLM14; SRSF2 genotype: SRSF2 wt/wt)	cell viability (OCI-AML2; SRSF2 genotype: P95H/wt)	cell viability (OCI-AML2; SRSF2 genotype: wt/wt)
Cc1cc(C)n(C)n1 [1,3,5-Trimethylpyrazole]	110% and 105%	115%	113%	109%	97.9%	110%	104%	104%
NNC(=O)c1ccncc1 [Isoniazid (Tubizid)]	106% and 109%	112%	101%	107%	107%	106%	102%	115%
Cc1nc(Nc2ncc(C(=O)Nc3c(C)cccc3Cl)s2)cc(N2CCN(CCO)CC2)n1 [Dasatinib Monohydrate]	23.6% and 40.6%	28.3%	67.5%	70.5%	38.8%	39%	33.3%	43.3%
Cc1cnc(C(=O)N[C@H]2CCCCC/C=C\[C@@H]3C[C@@]3(C(=O)NS(=O)(=O)C3CC3)NC(=O)[C@@H]3C[C@@H](Oc4nc5ccccc5c5ccccc45)CN3C2=O)cn1 [Paritaprevir(ABT-450)]	98.7% and 91.6%	91.4%	106%	119%	97.8%	100%	115%	114%
CC1(C)C(O[C@@H]2OC[C@@H](O)[C@H](O)[C@H]2O)CC[C@]23CC24CC[C@]2(C)[C@@H]([C@@]5(C)CC[C@@H](C(C)(C)O)O5)[C@H](O)C[C@@]2(C)C4C[C@@H](O[C@@H]2O[C@H](CO)[C@@H](O)[C@H](O)[C@H]2O)C13 (stereo not given in full) [Astragaloside IV]	110% and 114%	113%	112%	102%	108%	114%	116%	102%
COC(=O)CCC(C)C1CCC2C3C(O)CC4CC(O)CCC4(C)C3CC(O)C12C (stereo not given) [Methyl Cholate]	97.3% and 98.1%	101%	104%	112%	55.6%	89%	102%	81.8%
CCCCCCCCCCCCCCCCOc1nc2ccc(C)cc2c(=O)o1 [Cetilistat]	107% and 111%	108%	108%	108%	103%	108%	107%	108%
O=C(O)CC(O)C(=O)O (stereo not given) [Malic acid]	82.4% and 82.1%	83.7%	99.6%	88.9%	77.2%	101%	102%	104%
COc1cc(N2CCC(N)CC2)ccc1Nc1ncc(Cl)c(-c2c[nH]c3ccccc23)n1	14.5% and 15.7%	7.15%	37.8%	33.6%	1.81%	5.73%	6%	16.7%
CCN1C(=O)CNc2ncc(-c3ccc(-c4nc[nH]n4)nc3C)nc21	13.8% and 18.5%	23.9%	27.5%	27.6%	9.85%	11.8%	8.07%	16.1%
CCN(CC)CC#CCOC(=O)C(O)(c1ccccc1)C1CCCCC1 (stereo not given) [Oxybutynin chloride]	94.9% and 97.5%	88.6%	79.8%	96%	83%	101%	80.8%	91.8%
OC[C@H]1O[C@H](O[C@H]2[C@H](O)[C@@H](O)C(O)O[C@@H]2CO)[C@H](O)[C@@H](O)[C@@H]1O (mixture of isomers) [Maltose]	96.1% and 91.6%	99.6%	102%	102%	98.9%	98.9%	96.6%	104%
CCOC(=O)C=P(c1ccccc1)(c1ccccc1)c1ccccc1 [Ethyl (triphenylphosphoranylidene) acetate]	96.8% and 92.7%	98.4%	90%	99.2%	84.5%	93%	90.2%	84.8%
O=C1CC(c2c[nH]c3ccc(F)cc23)C(=O)N1 (stereo not given)	103%	111%	100%	102%	103%	108%	100%	101%
Cc1cc(C)cc(C(=O)NOCCCCCC(=O)NO)c1	1.41% and 17.1%	4.57%	7.1%	10.6%	0.7%	0.46%	2.75%	5.29%
C[C@]12C=CC(=O)N[C@@H]1CC[C@@H]1[C@@H]2CC[C@]2(C)[C@@H](C(=O)Nc3cc(C(F)(F)F)ccc3C(F)(F)F)CC[C@@H]12 [Dutasteride]	94.4% and 96.6%	95%	102%	94.1%	96%	98.3%	101%	94.7%
C/C=C(/C)C(=O)O[C@H]1[C@@H](OC(C)=O)c2c(ccc3ccc(=O)oc23)OC1(C)C [(+)-Praeruptorin A]	92.3% and 98.4%	90.2%	84.5%	93.9%	82.8%	93.3%	90.3%	104%
O[C@@H](COc1cccc2ncccc12)CN1CCN([C@@H]2c3ccccc3[C@@H]3[C@H](c4ccccc42)C3(F)F)CC1	60.6% and 54.3%	54.9%	56.6%	55.6%	39.8%	36.2%	39.2%	40.7%
C=C1C[C@@]23CC[C@H]4[C@@](C)(CCC[C@@]4(C)C(=O)O)[C@@H]2CC[C@]1(O[C@@H]1O[C@@H](CO)[C@@H](O)[C@H](O)[C@@H]1O[C@@H]1O[C@@H](CO)[C@@H](O)[C@H](O)[C@@H]1O)C3 [Steviolbioside]	111% and 108%	107%	114%	99.5%	118%	110%	104%	103%
Cc1c(C(C)C)c(=O)n(-c2ccccc2)n1C [Propyphenazone (4-Isopropylantipyrine)]	101% and 105%	97.5%	94%	105%	94.3%	101%	86.9%	97.4%
